In PubChem BioAssay (NCATS):
Values joined by “and” are separate entries in the source; they are usually repeats but may differ in a detail not shown here. Identical values can stand only once. Inconclusive results are not listed. Active and inactive are the calls of the source. Unless noted, calls follow the shape of the dose curve; as a rule, active = well fitted curve in the direction sought with a large enough effect; inconclusive = small, poorly fitted or top-dose-only effect, or another doubt; inactive = no such curve, though single readings can be large; an effect the other way counts as inactive or inconclusive.

Experiments:
[1] = qHTS assay for measurement of the activity of small molecule inhibitors on Zika virus induced Caspase-3 activity in human iPSC derived neural progenitor cells (hNPCs) (AID 1224857); also: nearly all actives have a fitted effect of over 65% in size
Summary of the method: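 Zika virus (2 FFU/cell) infection of human iPSC-derived NPCs, 6 h, following 1 h compound preincubation. Read-out: Caspase-Glo 3/7 luminescence.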

[2] = qHTS assay for measurement of the activity of small molecule inhibitors on Zika virus induced Caspase-3 activity in human astrocytoma cells (AID 1224859)
Summary of the method: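 Caspase activation in ZIKV-infected SNB-19 cells (2 FFU/cell, 6 h) measured by Caspase-Glo 3/7 luminescence after 30 min RT; compound pre-incubated 1 h; normalised to uninfected and infected controls.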

[3] = qHTS assay to identify small molecule inhibitors of chordoma cells - UCH-1 (AID 1259355); also: nearly all actives have a fitted effect of over 55% in size; also: potency is read from the fitted curve at half-maximal effect; series mostly up to about 46 µM
Summary of the method: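 A 48hr growth-inhibition format: each drug tested at 15 concentrations together with added auranofin, camptothecin, doxorubicin, rubitecan and topotecan, with cell viability quantified as CellTiter-Glo luminescence.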

[4] = qHTS assay to identify small molecule inhibitors of chordoma cells - UCH-2 (AID 1259356); also: series mostly up to about 46 µM
[5] = P-glycoprotein substrates identified in KB-8-5-11 adenocarcinoma cell line, qHTS therapeutic library screen (AID 1346987); also: nearly all actives have a fitted effect of over 65% in size
Summary of the method: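 Compounds are pinned in dose-response onto KB-8-5-11 cells (500 cells/well, colchicine-free medium) and left 72 h at 37 degree C. CellTiter-Glo luminescence then yields AC50 values.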

[6] = NS1 protein of Zika virus - qHTS assay to identify small molecule inhibitors in human HEK 293 cells (AID 1347053); also: series mostly up to about 46 µM; nearly all actives have a fitted effect of over 55% in size
Summary of the method: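 Read-out is a two-antibody TR-FRET for ZIKV NS1, normalized between uninfected cells and infected cells. Compound added 1 h before MR766 infection at MOI 0.5; human HEK 293 cells incubated 24 h, 37 C.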

[7] = biological target: T1, Tyrosine-protein phosphatase non-receptor type substrate 1 (Homo sapiens) + Leukocyte surface antigen CD47 (Homo sapiens) (UniProt P78324+Q08722); experiment: CD47-SIRPalpha protein protein interaction - LANCE assay qHTS validation (AID 1347057; active = well fitted curve in the direction sought with a large enough effect in the signal ratio, with a control signal flat, not every such curve was filed as active; the % refers to the signal ratio; also: series mostly up to about 38 µM)
T1 sequence (P78324 whole entry, looked up, the tested form may be a part): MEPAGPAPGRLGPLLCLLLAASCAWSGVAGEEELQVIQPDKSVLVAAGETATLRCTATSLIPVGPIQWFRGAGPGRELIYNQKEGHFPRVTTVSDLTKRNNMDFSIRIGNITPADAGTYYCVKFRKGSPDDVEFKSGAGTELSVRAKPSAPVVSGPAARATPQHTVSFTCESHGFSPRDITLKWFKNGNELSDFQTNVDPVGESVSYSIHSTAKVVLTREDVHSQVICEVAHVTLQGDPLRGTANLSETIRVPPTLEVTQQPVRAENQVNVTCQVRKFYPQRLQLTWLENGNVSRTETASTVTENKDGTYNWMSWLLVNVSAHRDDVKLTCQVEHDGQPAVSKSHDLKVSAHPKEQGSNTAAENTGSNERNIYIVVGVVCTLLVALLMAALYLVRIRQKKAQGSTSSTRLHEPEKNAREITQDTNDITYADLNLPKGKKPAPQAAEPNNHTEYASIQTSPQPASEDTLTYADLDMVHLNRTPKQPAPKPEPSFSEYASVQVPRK
T1 sequence (Q08722 whole entry, looked up, the tested form may be a part): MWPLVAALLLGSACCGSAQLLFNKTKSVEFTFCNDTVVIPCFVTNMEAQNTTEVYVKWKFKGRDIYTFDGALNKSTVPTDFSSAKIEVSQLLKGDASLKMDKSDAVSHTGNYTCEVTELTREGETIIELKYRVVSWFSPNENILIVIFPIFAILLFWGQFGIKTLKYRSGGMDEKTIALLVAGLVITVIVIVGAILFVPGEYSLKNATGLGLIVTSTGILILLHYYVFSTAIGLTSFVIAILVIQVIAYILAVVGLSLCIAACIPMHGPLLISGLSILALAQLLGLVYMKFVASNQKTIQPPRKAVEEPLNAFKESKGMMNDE
Summary of the method: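 Inhibition of soluble CD47/SIRPalpha ectodomain association by titrated compounds, measured as 665/615 nm time-resolved FRET ratio after sequential 30 min room-temperature incubations.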

[8] = biological target: T1, Tyrosine-protein phosphatase non-receptor type substrate 1 (Homo sapiens) + Leukocyte surface antigen CD47 (Homo sapiens); experiment: CD47-SIRPalpha protein protein interaction - HTRF assay qHTS validation (AID 1347058; active = well fitted curve in the direction sought with a large enough effect in the signal ratio, not every such curve was filed as active; the % refers to the signal ratio; also: series mostly up to about 38 µM)
Summary of the method: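 Soluble extracellular domains (6His-CD47, Avi-tag-biotinylated SIRPalpha) in PBS pH 7.4 with 0.05% IGEPAL CA-630. Compounds were preincubated 30 min at RT with CD47 and anti-His-Eu, then SIRPalpha and SAV-XL665 were added. TR-FRET 665/615 ratio.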

[9] = Natriuretic polypeptide receptor (hNpr1) antagonism - Pilot counterscreen GloSensor control cell line (AID 1347045; calls by dose curve; also: series mostly up to about 38 µM)
Summary of the method: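 Control counterscreen: luciferase cGMP-biosensor HEK293 cells (no Npr1) received compound for 30 min at room temperature after GloSensor substrate loading. Luminescence was measured before and 20 min after soluble guanylyl cyclase activation by 50 uM nitroprusside.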

[10] = biological target: Atrial natriuretic peptide receptor 1 (Homo sapiens) (UniProt P16066); experiment: Natriuretic polypeptide receptor (hNpr1) antagonism - Pilot screen (AID 1347049; calls by dose curve;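 also: HEK293 cells with hNpr1 and GloSensor cGMP luciferase stimulated by 0.1 nM hNppA; agonist-evoked cGMP luminescence read 20 min after hNppA addition; series mostly up to about 58 µM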)
Sequence of Atrial natriuretic peptide receptor 1 (Homo sapiens) (P16066 whole entry, looked up): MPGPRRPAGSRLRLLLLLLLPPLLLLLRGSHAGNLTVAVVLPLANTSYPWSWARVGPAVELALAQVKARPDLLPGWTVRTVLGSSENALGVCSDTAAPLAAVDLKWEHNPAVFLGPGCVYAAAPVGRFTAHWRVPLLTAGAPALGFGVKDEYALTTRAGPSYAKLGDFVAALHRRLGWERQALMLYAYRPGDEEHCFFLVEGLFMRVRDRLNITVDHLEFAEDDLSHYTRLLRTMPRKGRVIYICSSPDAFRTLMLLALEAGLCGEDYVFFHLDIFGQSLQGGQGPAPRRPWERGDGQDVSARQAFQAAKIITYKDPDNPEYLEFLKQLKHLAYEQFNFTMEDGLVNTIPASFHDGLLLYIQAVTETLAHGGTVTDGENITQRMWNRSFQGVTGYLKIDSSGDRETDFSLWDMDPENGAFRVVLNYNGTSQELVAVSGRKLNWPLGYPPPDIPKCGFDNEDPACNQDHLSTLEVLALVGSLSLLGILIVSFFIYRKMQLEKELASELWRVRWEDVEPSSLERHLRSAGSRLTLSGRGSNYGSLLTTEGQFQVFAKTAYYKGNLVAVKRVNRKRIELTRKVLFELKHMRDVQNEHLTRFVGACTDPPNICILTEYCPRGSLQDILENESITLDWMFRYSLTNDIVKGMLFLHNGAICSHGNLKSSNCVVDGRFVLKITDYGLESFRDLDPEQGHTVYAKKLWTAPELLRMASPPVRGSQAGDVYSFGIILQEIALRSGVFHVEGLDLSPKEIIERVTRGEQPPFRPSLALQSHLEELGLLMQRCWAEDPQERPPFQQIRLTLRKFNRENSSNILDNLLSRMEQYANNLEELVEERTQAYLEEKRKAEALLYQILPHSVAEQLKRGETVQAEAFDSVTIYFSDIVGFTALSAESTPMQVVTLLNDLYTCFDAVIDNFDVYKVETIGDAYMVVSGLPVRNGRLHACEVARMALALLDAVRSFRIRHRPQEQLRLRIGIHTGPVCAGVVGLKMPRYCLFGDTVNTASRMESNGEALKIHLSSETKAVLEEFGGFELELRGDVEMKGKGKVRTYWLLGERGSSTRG
Summary of the method: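 Cells expressing receptor plus cGMP biosensor are seeded and incubated overnight at 37C, then loaded with GloSensor reagent (2% final) at room temperature for 2 h. Library compounds go on for 30 min. A pre-read precedes agonist (hNppA, 0.1 nM final) and a 20-min readout.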

Measured: Potency

Cc1cc2nc3c(=O)[nH]c(=O)nc-3n(C[C@H](O)[C@H](O)[C@H](O)CO)c2cc1C
inactive: [1] | [2] | [3] | [4] | [5] | [6]

O=C(O)CN1C(=O)c2cccc3cccc(c23)C1=O
inactive: [1] | [2] | [3] | [4] | [5] | [6]

CCCCN(CCCC)CC(O)c1cc(Cl)cc2c1-c1ccc(Cl)cc1/C2=C/c1ccc(Cl)cc1 (centres undefined)
inactive: [1] | [2] | [3] | [4] | [7]

CCCCc1ncc(/C=C(\Cc2cccs2)C(=O)O)n1Cc1ccc(C(=O)O)cc1
not listed: [8] | [9] | [10]
inactive: all other assays above

CC(C)(C)C(=O)NCCCC(=O)O
inactive: [1] | [2] | [3] | [4] | [5] | [6]

Cc1c(Cl)cccc1Nc1ccccc1C(=O)O
inactive: [1] | [2] | [3] | [4] | [5] | [6]

C[C@H]1O[C@@H](n2cc(F)c(=O)[nH]c2=O)[C@H](O)[C@@H]1O
not listed: [9] | [10]
inactive: all other assays above

Cc1ncc([N+](=O)[O-])n1CC(O)CCl (centres undefined)
inactive: [1] | [2] | [3] | [4] | [5] | [6]

OCc1cc(C(O)CNCCCCCCOCCCCc2ccccc2)ccc1O (centres undefined)
not listed: [3]
inactive: all other assays above

Cc1ccc2nc(N)[nH]c(=O)c2c1Sc1ccncc1
inactive: [1] | [2] | [3] | [4] | [6]

CC(=O)Oc1ccc(C2(c3ccc(OC(C)=O)cc3)C(=O)Nc3ccccc32)cc1
active: [3] 3.55 µM and 3.98 µM
inactive: [1] | [2] | [5]

O=C(O)c1ccccc1O
inactive: [1] | [2] | [3] | [4] | [5] | [6]

O=Cc1ccccc1C=O
inactive: [1] | [2] | [3] | [4] | [6]

C=Cc1c(C)c2cc3[nH]c(cc4nc(cc5nc(cc1[nH]2)C(C)=C5CCC(=O)O)C(CCC(=O)O)=C4C)c(C)c3C=C
not listed: [3] | [8] | [9]
inactive: all other assays above

NCC(=O)CCC(=O)O
inactive: [1] | [2] | [3] | [4] | [5] | [6]

CC[N+](CC)(CC)CCOc1ccc(/C=C/c2ccccc2)cc1
inactive: [1] | [2] | [3] | [4] | [5] | [6]

CC(=O)c1ccc2c(c1)N(CCCN(C)C)c1ccccc1S2
not listed: [8] | [9] | [10]
inactive: all other assays above

O=S(=O)(O)NC1CCCCC1
inactive: [1] | [2] | [3] | [4] | [5] | [6]

CC(COc1ccccc1)NC(C)C(O)c1ccc(O)cc1 (centres undefined)
inactive: [1] | [2] | [3] | [4] | [5] | [6]

Cn1c(=O)c2c(ncn2CC2OCCO2)n(C)c1=O
inactive: [1] | [2] | [3] | [4] | [5] | [6]

Cc1cc2c(cc1S(N)(=O)=O)S(=O)(=O)CCC2
inactive: [1] | [2] | [3] | [4] | [5] | [6]
